The values below come from PubChem BioAssay (EPA / NIEHS).

Structures are written as SMILES. Activity calls are given as the source filed them. The calls were made as follows: active = hit-call score of the fitted dose curve at least 0.9, where 1 is the maximum; inactive = score below 0.9.

Read-out in the assay: adenosine kinase (ADK) gene, ADK (gene 132)
Description: LTEA_HepaRG_ADK: Life Technologies and Expression Analysis (LTEA) Assay for adenosine kinase (ADK) gene using HepaRG (AID 2283471). The note with it: mRNA level, 48 h; actives raise or lower the signal. The procedure:
LTEA_HepaRG is a cell based, multiplexed-readout assay that uses HepaRG, a human liver cell line, with measurements taken at 48 hours after chemical dosing on a 96-well plate.LTEA_HepaRG_ADK is one of 102 assay component(s) measured in the LTEA HepaRG cell culture assay. It is a marker of Steatosis.Data from the assay component LTEA_HepaRG_ADK was analyzed into 1 endpoint. This assay endpoint, LTEA_HepaRG_ADK, was analyzed with bidirectional fitting relative to DMSO as the negative control and baseline of activity. Using a type of inducible reporter, measures of mRNA induction for gain or loss-of-signal activity can be used to understand regulation of transcription factor activity. To generalize the intended target to other relatable targets, this assay endpoint is annotated to the kinase intended target family, where the subfamily is steatosis.
A total of 1060 chemcials from the ToxCast library were tested in eight-point concentration-response experiments. Cell culture and cytotoxicity assays were conducted at Thermo Fisher Scientific's Custom Services facility (Madison, WI). A single lot of human HepaRG cells (Thermo Fisher Scientific, Frederick, MD) was used for the cell culture experiments. 96-well format collagen type I coated plates of human HepaRG cells were prepared using established methods. Briefly, cryopreserved HepaRG cells were thawed, plated at a density of approximately 100,000 cells/well in HepaRG Thaw, Plate, and General Purpose media (HPRG770, Thermo Fisher Scientific), and incubated for 48 hours. 0.5% DMSO was selected as vehicle control to balance the requisite need of DMSO in HepaRG cultures to maintain differentiation (for example, baseline metabolism, proportions of hepatocytes vs. cholangiocytes), while enabling further hepatic receptor pathway activation (for example, PXR and CAR) in response to chemical exposure. 48 hours after plating, the culture medium was replaced with HepaRG Serum-Free Incudtion Media. Cells were exposed to each test chemical in duplicate and maintained in CO2 incubators for another 48 hours. Chemical plates were thawed to room temperature and 200x concentrations of treatment groups were prepared. 8-point conentration-reponse curves were made with the highest exposure at 100 uM, followed by half-log dilutions, all in 0.5% DMSO. Each test plate contained variouse controls, induction positive controls (1mM phenobarbital), cytotoxicity positive controls ([…] aflatoxin B1), vehicle controls (0.5% DMSO), and total lysis controls (0.5% DMSO). Cell morphology images were taken using an Essen IncuCyte FLR automated microscope, with six 96-well plates imaged in about 24 minutes. Images were captured and exported and JPEG files. Spent culture media was transfered to black-well plates for the LDH assay, and remaining media was sorted at -80 C for later use. Cells were treated with RLT buffer and frozen until shipped for gene expression analysis. Total RNA was isolated from the cell suspension in 75 uL of Buffer RLT (Qiagen, Germantown, MD 20874) by Quintiles/Expression Analysis (Durham, NC) using a custom isolation procedure. Total RNA from each plate well was transferred to a preamplification plate. Fluidigm's 96.96 Dynamic ArrayTM (Fluidigm, Amsterdam, the Netherlands) technology was used for gene expression analyses by quantitative reverse transcription polymerase chain reaction (qRT-PCR, performed by Quintiles/Expression Analysis, Durham, NC)89. Standard TaqManTM Assays (Applied Biosystems/ThermoFisher Scientific, Foster City, CA) were used to assess the expression of 93 genes selected based on their selectivity and sensitivity to important hepatic receptors known to be modulated by environmental chemicals; importance in human hepatocyte functionality; and hepatotoxicity. […]
As for `Cc1ccc(S(=O)(=O)NC(=O)NN2CCCCCC2)cc1`, the outcome was inactive. Consider `O=C1CN(N=Cc2ccc([N+](=O)[O-])o2)C(=O)N1`, for which the compound was called inactive. For `O=C(NO)C1(NS(=O)(=O)c2ccc(Oc3ccc(F)cc3)cc2)CCOCC1`, the compound was called inactive. Consider `CCCCCCCC/C=C\CCCCCCCC(=O)OC[C@@H](O)[C@H]1OC[C@H](O)[C@H]1O`, for which the call was inactive. Consider `O=C(O)c1cccc(C(=O)O)c1`, for which the call was inactive. In the case of `CCCc1ccccc1`, the compound was called inactive. As for `Cc1nc(-c2ccccn2)ncc1C(=O)Nn1cc(C)c2cc(F)ccc21`, the compound was classed as inactive. As for `CCCCCOC(C)=O`, the compound was classed as inactive. The same measure, in the same setting: under `OC[C@H]1O[C@@H]2O[C@H]3[C@H](O)[C@@H](O)[C@@H](O[C@H]4[C@H](O)[C@@H](O)[C@@H](O[C@H]5[C@H](O)[C@@H](O)[C@@H](O[C@H]6[C@H](O)[C@@H](O)[C@@H](O[C@H]7[C@H](O)[C@@H](O)[C@@H](O[C@H]1[C@H](O)[C@H]2O)O[C@@H]7CO)O[C@@H]6CO)O[C@@H]5CO)O[C@@H]4CO)O[C@@H]3CO` stands “inactive”.

`CCCCCCCCCC`: the outcome was inactive. For `CCn1nc(C)c2c1C(=O)NCC(c1ccc(O)cc1)=N2`, the compound was called inactive. In the case of `OCCOCCOCCO`, the call was inactive. Consider `OC(Cn1cncn1)(Cn1cncn1)c1ccc(F)cc1F`, for which the compound was called inactive. Regarding `CC1(C)C(=O)N(Cl)C(=O)N1Cl`, the compound was called inactive.

For `O=c1[nH]cnc2c1ncn2[C@H]1CC[C@@H](CO)O1`, the compound was classed as inactive. Consider `CC[C@H](C)C(=O)O[C@H]1C[C@H](O)C=C2C=C[C@H](C)[C@H](CC[C@@H](O)C[C@@H](O)CC(=O)O)[C@H]21`, for which the compound was called inactive. Turning to `NC(=O)N1c2ccccc2C=Cc2ccccc21`, the call was inactive. As for `CCCCCCCCCCCCCCCCOS(=O)(=O)O`, the compound was called inactive. With `C[C@@H](Oc1ccc(CNC(=O)c2cccnc2Oc2ccc3c(c2)OCO3)c(F)c1)C(=O)O`, the call was inactive. Turning to `CCCCCCCCCCCCCCO`, the result was inactive. With `C=CCc1cc(S(=O)(=O)c2ccc(O)c(CC=C)c2)ccc1O`, the call was inactive.

Regarding `CCc1cccc(CC)c1N`, the result was inactive.

`Cn1c(=O)c2[nH]cnc2n(C)c1=O`: the result was inactive.

With `NC(=O)N(O)[C@@H]1COc2cc(OCc3ccccc3)ccc21`, the call was inactive. In the case of `CCOC(N)=O`, the compound was classed as inactive. For the compound `O=C(O)c1ccc2c(c1)nc(C(=O)NC1CCN(C3CC3)CC1)n2Cc1cc(-c2ccc(Cl)s2)on1`, the compound was called inactive. Consider `CCN(CC)C(=S)SSC(=S)N(CC)CC`, for which the result was inactive. `CC(C)C(=O)Nc1ccc([N+](=O)[O-])c(C(F)(F)F)c1`: the outcome was inactive. Turning to `CCCC(CCC)C(=O)O`, the outcome was inactive. Take `c1ccc2c(c1)-c1cccc3c1c-2cc1ccccc13`: the AC50 was 12.3 µM (active).

`NNC(=O)c1ccncc1`: the compound was called inactive. Still for that read-out and setting: as for `c1ccc2ncccc2c1`, the entry is “inactive”; as for `NC(N)=O`, “inactive”. On the same count and under the same terms, under `C=CN1CCCC1=O` stands “inactive”; under `O=C(O)[C@H](O)[C@@H](O)C(=O)O`, “inactive”. As to `CCOc1ccc2[nH]cc(C(=O)NCc3ccccc3)c(=O)c2n1`, the compound was called inactive. `CCCCN1C(=O)[C@@H]([C@H](O)C2CCCCC2)NC(=O)C12CCN(Cc1ccc(Oc3ccc(C(=O)O)cc3)cc1)CC2`: the AC50 was 1.01 µM (active).

`COc1cc(C(C)C)c2c(c1)S(=O)(=O)N(COc1cc(=O)n3cccc(OCCN4CCCCC4)c3n1)C2=O`: the concentration at half-maximal activity (AC50) is 22 µM (active). Take `CNC(C)=O`: the compound was called inactive.

On to `COc1cc2c(c(OC)c1OC)-c1ccc(OC)c(=O)cc1[C@@H](NC(C)=O)CC2`, for which the AC50 is 0.0644 µM (active).

A word on the AC50: it is the concentration giving half of the maximal activity seen.
